# Experimental data taken from the antibiotic and cytotoxicity screens of Wong et al. (2023).
# About 3,300 (8.5%) of roughly 39,000 compounds were called active. The sample holds actives, similar compounds and a random draw of the others, so the mix is not that of the screen.
# System: HepG2
# Assay: cytotoxicity call (relative viability < 0.9)
# Settings: 10 µM
row,Structure (SMILES),cytotoxicity call
1,O=C(C[C@@H]1C=C[C@@H](NC(=O)c2cccnc2)[C@H](CO)O1)NCCN1CCCCC1,inactive
2,C[C@@H]1CN([C@@H](C)CO)C(=O)c2cc(C#Cc3cccnc3)cnc2O[C@@H]1CN(C)S(=O)(=O)c1ccccc1F,inactive
3,Cc1noc(C)c1NC(=O)Nc1ccc2c(c1)C(=O)N([C@@H](C)CO)C[C@H](C)[C@H](CN(C)Cc1ccc(C(F)(F)F)cc1)OCCCC[C@@H](C)O2,inactive
4,COc1ccc2nc(Cl)sc2c1,inactive
5,COc1ccc2c3c(n(c2c1)C)[C@H](CO)N(C[C@]13CN(C1)S(=O)(=O)C)C(=O)CN(C)C,inactive
6,C[C@@H]1CN([C@H](C)CO)S(=O)(=O)c2ccc(C#CC3(O)CCCC3)cc2O[C@@H]1CN(C)C(=O)c1ccccc1,inactive
7,COc1ccc(CN(C)C[C@H]2Oc3ccc(NS(=O)(=O)c4c(C)noc4C)cc3CC(=O)N([C@H](C)CO)C[C@@H]2C)cc1,inactive
8,C[C@@H]1CN([C@@H](C)CO)C(=O)Cc2cc(NC(=O)CCCCCC(=O)Nc3ccccc3N)ccc2O[C@H]1CN(C)Cc1ccc(-c2ccccc2)cc1,inactive
9,COc1ccc(NC(=O)Nc2ccc3c(c2)CC(=O)N([C@H](C)CO)C[C@@H](C)[C@H](CN(C)Cc2ccc(Cl)c(Cl)c2)O3)cc1,active
10,COc1ccc2c3c([nH]c2c1)[C@@H](CO)N(Cc1ccccc1)C[C@]13CCN(CC1)C(=O)Nc1cccc(c1)F,inactive
11,N[C@H](CO)COCc1ccccc1,inactive
12,C[C@H]1CN([C@@H](C)CO)C(=O)c2cccc(NC(=O)c3ccncc3)c2O[C@@H]1CN(C)S(=O)(=O)c1cn(C)cn1,inactive
13,C[C@@H]1CN([C@@H](C)CO)C(=O)c2cc(NS(=O)(=O)c3cccs3)ccc2O[C@H]1CN(C)S(=O)(=O)c1ccc(F)cc1,inactive
14,C[C@H](CO)N1C[C@H](C)[C@H](CN(C)S(=O)(=O)c2cn(C)cn2)Oc2ccc(NC(=O)C3CCCCC3)cc2C1=O,inactive
15,Cn1cnc(S(=O)(=O)N[C@@H]2CC[C@@H](CC(=O)Nc3ccccc3)O[C@H]2CO)c1,inactive
16,COc1cccc(NC(=O)N[C@H]2CC[C@H](CC(=O)N3CCN(C)CC3)O[C@H]2CO)c1,inactive
17,CC(C)(C)OC(=O)CC[C@@]12N=C(c3ccc(OCCCO)cc3)O[C@@H]1c1ccccc1CN(Cc1ccccc1)C2=O,active
18,C[C@@H]1CN([C@@H](C)CO)C(=O)CCCn2nncc2CO[C@H]1CN(C)S(=O)(=O)c1ccc(Cl)cc1,inactive
19,Cc1noc(C)c1NC(=O)N(C)C[C@@H]1OCCCC[C@H](C)Oc2ccc(NC(=O)c3ccccc3)cc2C(=O)N([C@@H](C)CO)C[C@H]1C,inactive
20,CO[C@H]1CN(C)C(=O)c2cc(NC(C)=O)ccc2OC[C@H](C)N(S(=O)(=O)c2cn(C)cn2)C[C@H]1C,inactive

row,Structure (SMILES),cytotoxicity call
1,Cc1ccc(S(=O)(=O)Nc2ccc3c(c2)C(=O)N(C)[C@H]2CC[C@@H](CC(=O)NCCc4ccncc4)O[C@@H]2CO3)cc1,inactive
2,C[C@H](CO)N1C[C@H](C)[C@H](CN(C)CC2CC2)Oc2cc(C#Cc3ccccc3F)ccc2S1(=O)=O,active
3,COc1ccc(C(=O)Nc2ccc3c(c2)C(=O)N(C)[C@H]2CC[C@H](CC(=O)NCC4CC4)O[C@H]2CO3)cc1,inactive
4,CN1C(=O)c2cc(NC(=O)c3ccc(C(F)(F)F)cc3)ccc2OC[C@H]2O[C@H](CC(=O)NC3Cc4ccccc4C3)CC[C@@H]21,inactive
5,Cc1ccc(S(=O)(=O)N(C)C[C@@H]2OCCCC[C@H](C)Oc3ccc(NC(=O)CCC(F)(F)F)cc3C(=O)N([C@H](C)CO)C[C@@H]2C)cc1,inactive
6,C[C@@H]1CCCCO[C@@H](CN(C)Cc2ccc3c(c2)OCO3)[C@H](C)CN([C@@H](C)CO)C(=O)c2cc(NC(=O)c3ccccc3)ccc2O1,active
7,C[C@H](CO)N1C[C@H](C)[C@@H](CN(C)S(=O)(=O)c2cn(C)cn2)Oc2ccc(NS(=O)(=O)c3ccc(F)cc3)cc2C1=O,inactive
8,CCS(=O)(=O)N1C[C@]2(CN(C2)C(=O)Nc2ccc(cc2F)F)c2c(n(c3cc(ccc23)OC)C)[C@@H]1CO,inactive
9,C[C@H](CO)N1C[C@H](C)[C@H](CN(C)C(=O)Nc2ccc3c(c2)OCO3)Oc2cc(C#Cc3ccncc3)ccc2S1(=O)=O,inactive
10,COC(=O)c1cccnc1,inactive
11,COCC(=O)Nc1ccc2c(c1)C(=O)N(C)[C@@H]1CC[C@H](CC(=O)NCc3ccccc3Cl)O[C@@H]1CO2,inactive
12,COc1ccc2c3c(n(c2c1)C)[C@@H](CO)N(Cc1cc(cc(c1)OC)OC)C[C@]13CN(C1)C(=O)CN1CCOCC1,inactive
13,C[C@@H]1CCCCO[C@H](CN(C)Cc2ccccc2)[C@H](C)CN([C@H](C)CO)C(=O)c2cc(NC(=O)Nc3ccccc3)ccc2O1,inactive
14,Cc1noc(C)c1S(=O)(=O)Nc1ccc2c(c1)C(=O)N([C@H](C)CO)C[C@H](C)[C@H](CN(C)CC1CC1)O2,inactive
15,C[C@@H]1CN([C@H](C)CO)C(=O)c2cccc(NS(=O)(=O)c3cn(C)cn3)c2O[C@H]1CN(C)S(=O)(=O)c1ccc(Cl)cc1,inactive
16,C[C@H](CO)N1C[C@H](C)[C@H](CN(C)Cc2ccc(Oc3ccccc3)cc2)Oc2ncc(-c3cccnc3)cc2C1=O,inactive
17,COc1cccc(-c2ccc3c(c2)O[C@@H](CN(C)C(=O)C2CC2)[C@H](C)CN([C@@H](C)CO)S3(=O)=O)c1,inactive
18,CNCc1nc(C)no1,inactive
19,O=C(Nc1cccc2cccnc12)[C@@H]1[C@H](c2ccc(-c3ccccc3)cc2)CC(=O)N1C(=O)OCc1ccccc1,inactive
20,COc1ccc(S(=O)(=O)Nc2ccc3c(c2)C(=O)N([C@@H](C)CO)C[C@@H](C)[C@H](CN(C)S(=O)(=O)c2ccc(Cl)cc2)OCCCC[C@H](C)O3)cc1,inactive

row,Structure (SMILES),cytotoxicity call
1,CC1(C)S[C@H]2[C@@H](NC(=O)[C@@H](NC(=O)N3CCN(S(C)(=O)=O)C3=O)c3ccccc3)C(=O)N2[C@@H]1C(=O)O,inactive
2,C[C@@H]1CCCCO[C@@H](CN(C)C(=O)C2CCCCC2)[C@H](C)CN([C@@H](C)CO)C(=O)c2cc(NC(=O)Nc3ccc(C(F)(F)F)cc3)ccc2O1,active
3,C[C@@H]1CN([C@H](C)CO)C(=O)c2cc(NC(=O)Nc3ccccc3)ccc2O[C@@H](C)CCCCO[C@H]1CN(C)Cc1ccccc1,active
4,Cc1ccc(S(=O)(=O)Nc2ccc3c(c2)C(=O)N([C@@H](C)CO)C[C@@H](C)[C@@H](CN(C)C(=O)Nc2ccccc2)OCCCC[C@@H](C)O3)cc1,inactive
5,Cc1noc(C)c1NC(=O)Nc1cccc2c1O[C@@H](CN(C)S(=O)(=O)c1cn(C)cn1)[C@@H](C)CN([C@@H](C)CO)C2=O,inactive
6,C[C@H](CO)N1C[C@H](C)[C@H](CN(C)C(=O)Nc2cccc3ccccc23)OCCCC[C@H](C)Oc2ccc(NS(=O)(=O)c3cn(C)cn3)cc2C1=O,inactive
7,C[C@@H]1CCCCO[C@H](CN(C)C(=O)Nc2ccc(C(F)(F)F)cc2)[C@@H](C)CN([C@H](C)CO)C(=O)c2cc(NS(=O)(=O)c3cccs3)ccc2O1,inactive
8,C[C@H](CO)N1C[C@H](C)[C@H](CN(C)Cc2ccc(Cl)c(Cl)c2)OCCCC[C@H](C)Oc2ccc(NC(=O)Nc3ccc(F)cc3)cc2C1=O,active
9,COCCOC(=O)N1C(=O)[C@@]2(c3ccccc31)[C@H](C(=O)Nc1nc3ccccc3s1)[C@H]1C(=O)O[C@H](c3ccccc3)[C@H](c3ccccc3)N1[C@@H]2c1ccccc1OCCO,inactive
10,C[C@H]1CCCCO[C@H](CN(C)CC2CCCCC2)[C@@H](C)CN([C@@H](C)CO)C(=O)c2cc(NC(=O)Nc3ccccc3)ccc2O1,inactive
11,CO[C@@H]1CN(C)C(=O)c2cc(NS(=O)(=O)c3cn(C)cn3)ccc2OC[C@@H](C)N(CC2CC2)C[C@H]1C,inactive
12,O=C(Nc1ccc(-c2nc3ccc(NC(=O)c4ccc(NC(=O)c5cccc6ccccc56)cc4)cc3[nH]2)cc1)c1ccc(NC(=O)c2cccc3ccccc23)cc1,inactive
13,C=CCOC(=O)[C@H]1[C@@H]2C(=O)O[C@@H](c3ccccc3)[C@@H](c3ccccc3)N2[C@@H](c2ccc(OCCOC(=O)[C@H]3C[C@H]4C(=O)N[C@@H](Cc5ccccc5)C(=O)N4[C@H]3c3ccc(O)cc3)cc2)[C@]12C(=O)Nc1ccc(I)cc12,inactive
14,Cc1ccc(S(=O)(=O)Nc2ccc3c(c2)C(=O)N([C@H](C)CO)C[C@H](C)[C@H](CN(C)C(=O)Nc2cccc4ccccc24)OCCCC[C@H](C)O3)cc1,active
15,C[C@H]1CN([C@@H](C)CO)C(=O)CCCn2cc(nn2)CO[C@H]1CN(C)S(=O)(=O)c1ccc(-c2ccccc2)cc1,inactive
16,C[C@H]1CCCCO[C@H](CN(C)Cc2ccc(C(F)(F)F)cc2)[C@@H](C)CN([C@@H](C)CO)C(=O)c2cc(NS(=O)(=O)c3ccccc3)ccc2O1,inactive
17,Cn1cnc(S(=O)(=O)N2C[C@@H](O)COC[C@@H]3O[C@@H](CC(=O)NCc4cccc(F)c4)CC[C@H]32)c1,inactive
18,CC(C)(C)S(=O)N1Cc2cc(C(=O)N3CCN(Cc4ccccc4)CC3)nc(-c3cccc(-c4cc5ccccc5o4)c3)c2[C@H]1CCO (stereo partly drawn),active
19,COc1cc([C@@H]2c3cc4c(cc3[C@@H](O[C@@H]3O[C@@H]5CO[C@@H](C)O[C@H]5[C@H](O)[C@H]3O)[C@@H]3COC(=O)[C@@H]23)OCO4)cc(OC)c1O,inactive
20,COc1cccc(NC(=O)N[C@@H]2CC[C@@H](CC(=O)N3CCN(C)CC3)O[C@@H]2CO)c1,active
